In PubChem BioAssay (Tox21) one finds Potency data, which are given here for 19 compounds.

Where “and” joins values, the source holds several entries; their conditions need not be identical. Equal entries are not always repeated. Inconclusive results are not listed. Some compounds were tested as several samples or in several runs, with calls that do not always agree. Calls of active or inactive are those of the source. Unless noted, calls follow the shape of the dose curve; as a rule, active = well fitted curve in the direction sought with a large enough effect in the repeat runs; inconclusive = weak or mixed curves; inactive = no such curve, though single readings can be large; an effect the other way counts as inactive or inconclusive.

Assay [1] addresses Androgen receptor (Homo sapiens) (UniProt P10275). Description: qHTS assay to identify small molecule antagonists of the androgen receptor (AR) signaling pathway using the MDA cell line in the presence of 0.5 nM R1881 (AID 1259243). Also: nearly all actives have a fitted effect of over 50% in size. Also: potency is read from the fitted curve at half-maximal effect. In short, it runs like this: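 Antagonist mode quantitative HTS in MDA-kb2 MMTV-luciferase cells, agonist R1881 at 0.5 nM final, 16 hr exposure at 37C and 0% CO2, luminescent detection.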
On the technique in general: qHTS replaces the single test concentration by a dilution series.

The nature of assay [2]: qHTS assay to identify small molecule HDAC inhibitors (AID 1259364). Also: potency is read from the fitted curve at half-maximal effect.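 Also: wild-type HCT-116 cells with endogenous class I/II HDAC activity; nearly all actives have a fitted effect of over 45% in size.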 In outline: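 Quantitative high-throughput format: overnight-seeded HCT-116 cells got compounds for 2 hr at 37C; HDAC-Glo I/II reagent added, 30 min RT, luminescence measured.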
Assay [3] can be described thus: qHTS assay to identify small molecule HDAC inhibitors - cell viability counter screen (AID 1259365). Also: nearly all actives have a fitted effect of over 50% in size. Also: potency is read from the fitted curve at half-maximal effect. In short, it runs like this: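 Luminescence from CellTiter-Glo, developed 30min at room temperature, reports viability of wild-type HCT-116 cells treated 2hr with compounds at 37 C and 5% CO2 after overnight plating.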
Assay [4] is described as follows: qHTS assay to identify small molecule agonists of the sonic hedgehog signaling (Shh) pathway - cell viability counter screen (AID 1259366). Also: nearly all actives have a fitted effect of over 50% in size. Also: potency is read from the fitted curve at half-maximal effect. In outline:
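Cytotoxicity counter screen run in the same wells as the Shh reporter assay. NIH/3T3 cells carrying a Gli1 response element–driven luciferase were treated with DMSO-dissolved compounds for 24hr, and live-cell protease activity was measured with CellTiter-Fluor.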

Assay [5] can be described thus: qHTS assay to identify small molecule antagonists of the sonic hedgehog signaling (Shh) pathway - cell viability counter screen (AID 1259367). Also: nearly all actives have a fitted effect of over 55% in size. Also: potency is read from the fitted curve at half-maximal effect. In short, it runs like this:
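Cytotoxicity was assessed in parallel with Shh reporter activity by measuring live-cell protease fluorescence (CellTiter-Fluor) in NIH/3T3 cells stably carrying Gli1-Luc, treated with compound under conditioned medium stimulation for 23 hr plus 1 hr reagent incubation.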

Assay [6] can be described thus: qHTS assay to identify small molecule agonists of the sonic hedgehog signaling (Shh) pathway (AID 1259368; calls by dose curve;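 also: NIH/3T3-derived 3T3Gli1-Luc cells carrying a stable Gli1-driven firefly luciferase reporter; series mostly up to about 92 µM; nearly all actives have a fitted effect of over 15% in size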). In short, it runs like this: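 Quantitative high-throughput format using a Gli1-driven firefly luciferase reporter line derived from NIH/3T3 cells. After a 24 hr compound treatment at 37 C and 5% CO2, luminescence reported Gli1 response element activity.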
A short description of assay [7]: qHTS assay to identify small molecule antagonists of the sonic hedgehog signaling (Shh) pathway (AID 1259369; calls by dose curve; also: nearly all actives have a fitted effect of over 45% in size; also: potency is read from the fitted curve at half-maximal effect). In outline: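 Stable Gli1-Luc reporter NIH/3T3 clone; quantitative HTS in stimulated mode with conditioned medium. Luminescence measured after 24hr compound treatment at 37 C.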
In assay [8] the target is Estrogen receptor (Homo sapiens) (UniProt P03372). Description: qHTS assay to identify small molecule antagonists of the estrogen receptor alpha (ER-alpha) signaling pathway using the BG1 cell line in the presence of 0.1 nM 17-beta-estradiol (AID 1259244). Also: nearly all actives have a fitted effect of over 50% in size. Also: potency is read from the fitted curve at half-maximal effect. In short, it runs like this: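 Reporter is a stably transfected luciferase under four estrogen responsive elements in VM7Luc4E2 cells expressing native full-length ER-alpha; inhibition of 0.1 nM (final) 17beta-estradiol-driven signal over 22 h is read by luminescence.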

In assay [9] the target is Estrogen receptor beta (Homo sapiens) (UniProt Q92731). Description: qHTS assay to identify small molecule agonists of the estrogen receptor beta (ER-beta) signaling pathway (AID 1259377; active = well fitted activation curve with a large enough effect in the signal ratio in the repeat runs, not every such curve was filed as active; the % refers to the signal ratio). In outline:
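HEK293T ER-beta-UAS-bla; 2% charcoal-stripped FBS; cells pre-incubated 6 hr, compound 16 hr, 37C/5% CO2; LiveBLAzer B/G FRET substrate 2 h RT; fluorescence intensity read.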

Assay [10] in a line: qHTS assay to identify small molecule phospholipidosis (PLD) inducers (AID 1259344; active = well fitted curve in the direction sought with a large enough effect; an effect the other way counts as inactive or inconclusive). In short, it runs like this: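 Cells (HepG2, 900 per well) attach for 4 h, receive LipidTOX Red and compound together, incubate 24 h at 37 C, are fixed 30 min with paraformaldehyde/Hoechst, then imaged at one site per well.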

Sequence of Estrogen receptor beta (Homo sapiens) (Q92731 whole entry, looked up): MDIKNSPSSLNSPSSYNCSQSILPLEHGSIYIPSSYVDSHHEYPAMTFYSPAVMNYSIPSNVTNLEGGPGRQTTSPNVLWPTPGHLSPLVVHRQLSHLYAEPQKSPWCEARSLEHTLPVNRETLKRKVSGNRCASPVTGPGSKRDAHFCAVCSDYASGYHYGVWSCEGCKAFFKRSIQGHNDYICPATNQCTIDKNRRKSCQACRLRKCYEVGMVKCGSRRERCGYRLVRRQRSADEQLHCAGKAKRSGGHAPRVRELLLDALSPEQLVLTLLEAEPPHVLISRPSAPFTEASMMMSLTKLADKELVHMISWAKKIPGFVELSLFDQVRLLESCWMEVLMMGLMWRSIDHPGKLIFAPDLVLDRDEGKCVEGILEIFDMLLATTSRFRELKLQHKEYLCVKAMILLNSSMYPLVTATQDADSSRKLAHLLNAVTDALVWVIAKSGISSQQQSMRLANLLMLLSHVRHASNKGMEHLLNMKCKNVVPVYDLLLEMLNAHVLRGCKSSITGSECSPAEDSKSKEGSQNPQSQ
Sequence of Androgen receptor (Homo sapiens) (P10275 whole entry, looked up): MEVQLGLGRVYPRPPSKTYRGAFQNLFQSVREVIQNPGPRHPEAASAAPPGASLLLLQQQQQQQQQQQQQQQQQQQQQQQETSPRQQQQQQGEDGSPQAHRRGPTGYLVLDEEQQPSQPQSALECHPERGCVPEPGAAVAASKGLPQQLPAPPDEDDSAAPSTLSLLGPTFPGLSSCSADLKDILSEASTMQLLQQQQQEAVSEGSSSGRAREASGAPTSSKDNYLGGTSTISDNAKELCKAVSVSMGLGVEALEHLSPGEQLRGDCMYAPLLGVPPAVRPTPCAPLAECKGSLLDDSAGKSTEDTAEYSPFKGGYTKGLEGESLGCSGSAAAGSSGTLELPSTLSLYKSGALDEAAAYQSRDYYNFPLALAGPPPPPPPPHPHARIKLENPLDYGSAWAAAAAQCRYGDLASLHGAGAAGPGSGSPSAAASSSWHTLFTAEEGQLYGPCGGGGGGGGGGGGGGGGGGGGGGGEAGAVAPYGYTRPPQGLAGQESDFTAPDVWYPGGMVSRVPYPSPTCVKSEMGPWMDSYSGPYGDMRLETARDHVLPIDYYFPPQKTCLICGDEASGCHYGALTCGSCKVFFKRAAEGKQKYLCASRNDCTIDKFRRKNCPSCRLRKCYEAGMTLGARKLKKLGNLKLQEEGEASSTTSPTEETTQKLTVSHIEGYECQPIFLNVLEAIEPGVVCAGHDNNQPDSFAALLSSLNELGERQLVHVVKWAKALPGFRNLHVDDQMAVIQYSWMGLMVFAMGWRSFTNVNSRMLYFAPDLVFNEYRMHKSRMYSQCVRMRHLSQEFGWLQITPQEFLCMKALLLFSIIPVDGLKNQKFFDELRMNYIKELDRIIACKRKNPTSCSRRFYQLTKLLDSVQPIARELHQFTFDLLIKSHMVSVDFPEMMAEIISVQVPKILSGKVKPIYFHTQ
Sequence of Estrogen receptor (Homo sapiens) (P03372 whole entry, looked up): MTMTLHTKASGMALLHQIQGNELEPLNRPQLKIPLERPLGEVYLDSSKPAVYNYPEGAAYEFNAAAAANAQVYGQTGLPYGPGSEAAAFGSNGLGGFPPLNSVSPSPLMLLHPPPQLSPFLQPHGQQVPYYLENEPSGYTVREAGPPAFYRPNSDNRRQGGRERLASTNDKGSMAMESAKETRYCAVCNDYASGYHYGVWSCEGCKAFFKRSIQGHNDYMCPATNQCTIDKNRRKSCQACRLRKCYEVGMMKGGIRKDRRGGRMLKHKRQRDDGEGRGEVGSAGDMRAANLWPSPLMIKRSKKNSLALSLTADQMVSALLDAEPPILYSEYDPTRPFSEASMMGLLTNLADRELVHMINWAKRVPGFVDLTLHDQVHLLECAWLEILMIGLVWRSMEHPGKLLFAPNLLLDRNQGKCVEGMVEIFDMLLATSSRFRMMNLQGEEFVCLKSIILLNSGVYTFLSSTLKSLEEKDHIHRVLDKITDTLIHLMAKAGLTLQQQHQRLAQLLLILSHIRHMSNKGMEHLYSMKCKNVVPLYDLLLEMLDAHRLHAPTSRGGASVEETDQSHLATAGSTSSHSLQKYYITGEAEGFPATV

For the compound `Cc1cc(N=Nc2ccccc2C)ccc1N`, the Potency in assay [1] is 54.5 µM (active) and 48.6 µM (active); in assay [2], 8.63 µM (active) and 4.86 µM (active); in [4], 27.3 µM (active) and 30.6 µM (active); in assay [5], 27.3 µM (active) and 30.6 µM (active); in assay [7] it was 19.3 µM (active) and inactive. Also, the Potency entry in assay [3] and in assay [6] was “inactive” in each case.

With `C[C@]12Cc3nonc3C[C@@H]1CC[C@@H]1[C@@H]2CC[C@@]2(C)[C@H]1CC[C@]2(C)O`, the Potency in assay [1] was 21.1 µM (active). Besides, the Potency result in assay [2], in assay [3], in [5] and in [6] was “inactive” in each case.

Take `BrCC(Br)c1ccccc1` (centres undefined): the Potency result in [1], in [8], in assay [2], in assay [4], in assay [5] and in assay [6] was “inactive” each time. The Potency entry in assay [7] is “inactive”.

Take `COC(=O)N(C(=O)N1CO[C@@]2(C(=O)OC)Cc3cc(Cl)ccc3C2=N1)c1ccc(OC(F)(F)F)cc1`: the Potency in [1] was 23.5 µM (active); in assay [8], 46.9 µM (active). Also, the Potency entry in assay [2], in [3], in assay [4], in assay [5], in [6] and in assay [9] was “inactive” each time.

Turning to `CCCSP(=O)(OCC)SCCC`, the Potency entry in assay [1], in assay [10], in [2], in assay [4], in [5] and in assay [6] was “inactive” throughout. Further, the Potency result in assay [7] and in [9] was “inactive” each time.

Consider `C[As+](C)(C)CC(=O)[O-]`, for which the Potency result in assay [1], in [8], in [2], in [3], in [4] and in assay [6] was “inactive” each time. The Potency entry in [7] and in [9] was “inactive” each time.

For the compound `CCSC(C)CC1CC(=O)C(/C(CC)=N/OC/C=C/Cl)=C(O)C1` (centres undefined), the Potency entry in assay [1], in [8], in assay [2], in [3], in assay [4] and in assay [5] was “inactive” throughout. The Potency entry in [6], in assay [7] and in assay [9] was “inactive” in each case.

For the compound `N#CC(Cl)Cl`, the Potency result in assay [1], in assay [2], in assay [3], in assay [4], in [5] and in [6] was “inactive” throughout. In addition, the Potency result in assay [9] was “inactive”.

Take `CCCCOP(=O)(CCCC)OCCCC`: the Potency result in assay [1], in assay [2], in assay [3], in assay [4], in assay [5] and in [6] was “inactive” throughout. In addition, the Potency entry in assay [7] and in [9] was “inactive” each time.

For the compound `CCOP(=O)(NC(C)C)Oc1ccc(SC)c(C)c1` (centres undefined), the Potency in [1] was 27.3 µM (active). Besides, the Potency entry in [2], in assay [3], in [4] and in assay [6] was “inactive” in each case.

With `Nc1c(Oc2ccccc2)cc(O)c2c1C(=O)c1ccccc1C2=O`, the Potency result in assay [1], in assay [8], in assay [2], in assay [3], in [4] and in assay [7] was “inactive” each time.

As to `Oc1cc(Cl)c(Cl)c(Cl)c1`, the values for the Potency in assay [1], in assay [8] and in [7] were 46.1 µM (active), 41 µM (active) and 13 µM (active), respectively. Besides, the Potency entry in assay [2], in [4], in [6] and in assay [9] was “inactive” each time.

As to `O=[N+]([O-])c1cc(Cl)ccc1Cl`, the Potency result in assay [1], in assay [8], in [2], in assay [4], in assay [5] and in assay [6] was “inactive” in each case. Besides, the Potency result in assay [7] and in [9] was “inactive” throughout.

`O=C1C=CC(=O)c2ccccc21`: the Potency was 19.3 µM (active) in assay [1]; 10.9 µM (active) in [8]; 48.6 µM (active) in assay [3]; 12.2 µM (active) in assay [4]; 15.4 µM (active) in assay [5]; 4.33 µM (active) in assay [7]. Further, the Potency entry in assay [6] was “inactive”.

Consider `CC(C)(C)C(O)C(Oc1ccc(-c2ccccc2)cc1)n1cncn1` (centres undefined), for which the Potency in assay [1] was 30.6 µM (active); in [4], 30.6 µM (active); in assay [5], 24.3 µM (active); in assay [7], 12.2 µM (active). The Potency entry in [2], in assay [3] and in assay [6] was “inactive” each time.

Turning to `CCC(C)(C)C(=O)OC1=C(c2ccc(Cl)cc2Cl)C(=O)OC12CCCCC2`, the Potency entry in [1], in [8], in [2], in assay [4], in assay [5] and in assay [6] was “inactive” throughout.

For the compound `NC(=O)CCl`, the Potency entry in assay [1], in assay [8], in assay [2], in assay [3], in assay [5] and in [6] was “inactive” each time. Also, the Potency entry in [9] is “inactive”.

In the case of `COP(=S)(OC)Oc1cc(Cl)c(Br)cc1Cl`, the Potency in assay [1] was 54.5 µM (active). Moreover, the Potency entry in assay [2], in assay [3], in [4], in assay [5], in assay [6] and in assay [9] was “inactive” in each case.

On to `FC(Cl)(Cl)Cl`, for which the Potency entry in assay [1], in assay [2], in [3], in [4], in assay [5] and in assay [6] was “inactive” in each case. Moreover, in assay [7], the Potency result is “inactive”.
